Source: PubChem BioAssay AID1259416 (Broad Institute, 2018)
Several values for one entry are separate records, joined by “and”; a condition that tells them apart may be missing. Identical values can stand only once. Among all 69,000 compounds or so, about 2,600 (3.8%) were called active. Rule as the data show it: active = activity change below about -70% (passing the limit was not always enough); inconclusive = no clear call, values can overlap the other calls. Many of the other results were omitted from the sample, so actives are more common in it than they were. A structure can be active in one record and inactive in another.

test: T. gondii growth inhibition with IFN-gamma, primary screen, cell-based (AID 1259416); conditions: Toxoplasma gondii growth in IFN-gamma-treated host cells; stronger effect = lower value; concentration not given here;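 also: host cells are HeLa cells infected with Toxoplasma gondii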

Structure (SMILES)	activity change, negative = inhibition
Cc1ccsc1C(=O)N1CCCC2(C1)Nc1cccnc1NC2=NC1CCCC1 (configuration not stated)	-22.8% (inactive)
Cc1ccc(O)c(CCc2ccccc2)n1	8.51% (inactive) and 1.67% (inactive)
Cc1cc(CN(C)C(=O)c2coc(COc3ccc4sc(C)nc4c3)n2)on1	12.7% (inactive)
CCCCCCCCCc1ccc(OCCOCCOCCOCCOCCOCCOCCOCCOCCO)cc1	-80.7% (active)
Cc1nc2c(c(N3CCN(C(=O)c4ccccc4F)CC3)n1)CN(Cc1ccccc1)CC2	-27.3% (inactive)
O=C(Nc1cccnc1)c1cc2c(s1)-c1ccccc1CC2	-101% (active)
COc1ccc2c3c(n(C)c2c1)[C@H](CO)N(C(=O)Nc1cccc(F)c1)CC31CN(Cc2nccs2)C1	-24.3% (inactive)
CCCCN(Cc1ccccc1)C(=O)c1cc2cccnc2n(Cc2ccc(Cl)cc2)c1=O	28.6% (inactive)
COCC(=O)Nc1ccc(-c2nc(-c3cc(C)ccc3C)co2)cc1	11.3% (inactive)
O=C(Cn1c(NCCCO)nc2ccccc21)c1ccccc1	-22.3% (inactive)
Cc1cc(S(=O)(=O)NCc2ccc3c(c2)OCO3)ccc1-n1cnnn1	-7.98% (inactive)
COc1ccc(S(=O)(=O)CCNS(=O)(=O)N2CCCC(C)C2)cc1 (configuration not stated)	2.67% (inactive)
Cn1cc(C(CNC(=O)Nc2cccc(F)c2)c2cccnc2)c2ccccc21 (configuration not stated)	27% (inactive)
COc1cccc(-c2nc3c(s2)CN(S(=O)(=O)c2cccc(F)c2)CC3)c1	-87.6% (active)
COc1ccccc1NC(=O)Cn1ncc2c(N3CCN(c4ccccc4)CC3)ncnc21	74% (inactive)
COc1ccc(C(=O)N2CC(C(=O)N3CCOCC3)C3(CCOCC3)C2)cc1 (configuration not stated)	2.42% (inactive)
Cc1[nH]c(/C=C2\C(=O)Nc3ccc(S(=O)(=O)Cc4c(Cl)cccc4Cl)cc32)c(C)c1C(=O)N1CCC[C@@H]1CN1CCCC1	-79.5% (active) and -88.9% (active) and -63.2% (inactive)
O=S(=O)(c1ccc(F)c(F)c1)N1CCC2(CC1)Nc1ccc(Cl)cc1-n1cccc12	17.6% (inactive)
CC(C)CN1C(=O)N(C2Cc3ccccc3C2)C(=O)C12CCN(Cc1nc3ccccc3n1C)CC2	-8.38% (inactive)

Structure (SMILES)	activity change, negative = inhibition
Cc1nc(CN2CCCn3nnc(COC(C)C)c3C2)cs1	9.42% (inactive)
FC(F)(F)c1cccc2c(N3CCN(C4CCOCC4)CC3)ccnc12	-46.1% (inactive)
CS(=O)(=O)Nc1ccc(-n2cnc(-c3ccccc3)c2)cn1	11.6% (inactive)
COCCCNC(=O)c1nc(Nc2ccc(F)cc2)c2ccccc2n1	-29% (inactive)
Cc1ccc(-c2nn(C(C)(C)C)c3ncnc(N)c23)cc1	-84% (active) and -73.5% (active)
CCc1ccccc1NC(=O)c1nnn(Cc2nc(-c3ccccc3C)oc2C)c1C	-107% (active)
Cc1ccc(N2CC3(CCN(C(=O)COc4ccccc4)C3)CC2=O)cc1 (configuration not stated)	-15.8% (inactive)
CN(Cc1ccn[nH]1)C(=O)c1coc(COc2cccc(F)c2F)n1	6.91% (inactive)
O=C1CCc2cc(NC(=O)c3cc(-c4ccccc4)nc4ccccc34)ccc2N1	-32.2% (inactive)
Cc1cc(-c2ccccc2CN2CCOCC2)ccc1NC(=O)c1cccnc1	-6.76% (inactive)
CO[C@@H]1CN(C)C(=O)c2ccc(NS(C)(=O)=O)cc2OC[C@@H](C)N(CC2CC2)C[C@@H]1C	-56.4% (inactive)
O=C(NC1CCCCC1)c1nc(Nc2ccccc2)c2ccccc2n1	-55.7% (inactive)
Fc1ccc(Cl)cc1-c1nc(Nc2ccncc2)c2nccnc2n1	-81% (active)
Cc1cc(CNC(=O)c2cccc(C3CCNC3)c2)ccc1F (configuration not stated)	-1.39% (inactive)
CCS(=O)(=O)N1CCC2(CC1)CN(S(=O)(=O)c1ccc(C)cc1)[C@H](CO)c1[nH]c3cc(OC)ccc3c12	268% (inactive)
Cc1cc(C)nc(N2CCN(c3c4c(nc5c(-c6ccccc6)c(C)nn35)CCC4)CC2)n1	-75.6% (active)
Cc1noc(C)c1S(=O)(=O)Nc1ccc2c(c1)C(=O)N([C@@H](C)CO)C[C@H](C)[C@@H](CN(C)C(=O)Nc1cccc3ccccc13)OCCCC[C@H](C)O2	141% (inactive)
Cn1c(CNC(=O)CC2CCCC2)nnc1SCc1ccccn1	2.95% (inactive)
O=C(Nc1cccc(Cl)c1)c1c(O)c2cccnc2n(-c2ccc(F)cc2)c1=O	195% (inactive)

Structure (SMILES)	activity change, negative = inhibition
COC(=O)Nc1nc2ccc(Sc3ccccc3)cc2[nH]1	-69.1% (inactive) and 7.35% (inactive) and -78% (active)
COc1ccc(-c2cc(C)cnc2-n2cnnc2)cn1	4.46% (inactive)
CC1CCN(c2ncnc3c2cnn3CC(=O)Nc2cc(F)cc(F)c2)CC1	-68.2% (inactive)
O=C1CCCCC(=O)c2ccccc2N1	-17.8% (inactive)
CCCN1CCn2cc(C(=O)N3CCN(c4cccc(OC)c4)CC3)nc2C1	15% (inactive)
CO[C@@H]1CN(C)C(=O)c2cc(NC(C)=O)ccc2OC[C@H](C)N(C(=O)Cc2ccccn2)C[C@@H]1C	163% (inactive)
Cc1ccc(C23CC4CC(CC(CN)(C4)C2)C3)cc1C	-89.5% (active)
O=C(O)CC1CCC(c2ccc(-c3ccc(Nc4ccc(C(F)(F)F)nc4)cn3)cc2)CC1 (configuration not stated)	-61.2% (inactive)
Cc1cnn(Cc2nc(-c3ccc(NC(=O)c4cc(F)ccc4F)cc3)oc2C)c1	-88.5% (active)
COCCN1CCO[C@@H]2CN(Cc3ccccc3F)C[C@@H]2C1	-4.47% (inactive)
CCCC1CCC(c2ccc(-c3ccc(CC)cn3)cc2F)CC1 (configuration not stated)	-76% (active)
C[C@@H]1CN([C@@H](C)CO)C(=O)c2cc(NS(C)(=O)=O)ccc2O[C@@H]1CN(C)C	-0.62% (inactive)
Cc1ccc(Nc2nc(C(=O)Nc3ccc(Cl)cc3F)nc3ccccc23)cc1	4.67% (inactive)
O=c1[nH]c2ccccc2n1C1CCN(CCOc2ccccc2)CC1	-49.4% (inactive)
Cc1[nH]c2ccccc2c1Sc1ccc(Cl)cc1	-55.7% (inactive)
CCOC(=O)c1nc(N2CCN(Cc3ccc4c(c3)OCO4)CC2)c2ccccc2n1	42.4% (inactive)
Cc1nn(CC(C)C)c2c1C(c1cnn3cccnc13)CC(=O)N2 (configuration not stated)	-4.06% (inactive)
CCOc1ccc(C2c3[nH]c4ccccc4c3CCN2C(=O)C2CC2)cc1 (configuration not stated)	-34.9% (inactive)
O=S(=O)(NCCC1=CCCCC1)c1ccc(S(=O)(=O)NC2CCCCC2)cc1	-84.3% (active)
